Reference: paper PMC11024108

These substances were tested against Malate dehydrogenase, mitochondrial (UniProt P40926) (assay: cross-link between two proteins; cross-linking mass spectrometry).

Chain of Peptidyl-prolyl cis-trans isomerase F, mitochondrial, P30405 (P30405 whole entry): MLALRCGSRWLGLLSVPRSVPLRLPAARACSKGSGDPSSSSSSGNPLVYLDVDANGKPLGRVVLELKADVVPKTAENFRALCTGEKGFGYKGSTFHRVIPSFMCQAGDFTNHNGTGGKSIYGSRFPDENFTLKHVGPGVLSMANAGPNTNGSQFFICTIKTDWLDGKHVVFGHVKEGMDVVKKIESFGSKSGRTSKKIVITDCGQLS
Chain of Succinate dehydrogenase [ubiquinone] flavoprotein subunit, mitochondrial, P31040 (P31040 whole entry): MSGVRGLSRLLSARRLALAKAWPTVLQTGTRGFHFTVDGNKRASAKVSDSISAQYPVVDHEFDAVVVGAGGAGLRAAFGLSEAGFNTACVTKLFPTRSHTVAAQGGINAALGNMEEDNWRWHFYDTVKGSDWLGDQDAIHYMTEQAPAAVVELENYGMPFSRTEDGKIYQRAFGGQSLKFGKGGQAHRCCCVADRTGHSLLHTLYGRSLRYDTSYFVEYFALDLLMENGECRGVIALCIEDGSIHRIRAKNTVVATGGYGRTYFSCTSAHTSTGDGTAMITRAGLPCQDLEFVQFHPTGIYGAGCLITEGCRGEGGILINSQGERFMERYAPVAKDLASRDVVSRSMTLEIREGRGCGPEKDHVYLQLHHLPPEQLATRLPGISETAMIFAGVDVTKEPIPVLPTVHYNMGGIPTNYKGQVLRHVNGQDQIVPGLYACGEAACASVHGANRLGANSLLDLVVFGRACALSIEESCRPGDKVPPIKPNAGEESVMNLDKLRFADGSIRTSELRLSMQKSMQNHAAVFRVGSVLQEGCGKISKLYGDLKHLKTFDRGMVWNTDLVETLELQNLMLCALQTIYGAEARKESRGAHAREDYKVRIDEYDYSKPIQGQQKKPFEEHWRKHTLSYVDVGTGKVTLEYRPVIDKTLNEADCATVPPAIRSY

Listed as a hit, yes:
Dihydrolipoyl dehydrogenase, mitochondrial, P09622
Aldehyde dehydrogenase, mitochondrial, P05091
Glutathione reductase, mitochondrial, P00390
Aldehyde dehydrogenase family 1 member B1, mitochondrial, P30837
Succinate dehydrogenase [ubiquinone] flavoprotein subunit, mitochondrial, P31040
Peptidyl-prolyl cis-trans isomerase F, mitochondrial, P30405
